Most compounds without a hit are left out; they make up all but 21% or so of the library.
NS1 function inh: inhibitors of influenza NS1 protein function. actives 0.4% (n = 270,000). Potency, µM (titrated, usually from 46.1 µM), for the others: at the top dose activity, positive = more growth; also: potency is read from the fitted curve at half-maximal effect; actives are rising curves; nearly all actives have a fitted effect of over 50% in size
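A cell-based growth assay was used: compounds that relieve NS1-induced slow growth of budding yeast raise OD600. Assay medium was yeast nitrogen base with ammonium sulphate and -URA supplement, pH 6.0, with 2% galactose.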
Shiga toxin inh: inhibitors of Shiga toxin in Vero cells. inhibition, % at 38.7 µM. Vero cells, Shiga toxin protein synthesis inhibition reporter. actives 9.2% (n = 290,000); in the data active = inhibition mostly above about 28%, no sharp cut-off; inactive = mostly below about 43%; also: 0% is about no effect
Cycloheximide cs: counter-screen for Shiga toxin inhibitors: cycloheximide protein synthesis inhibition; AID 2314; cell reporter, cycloheximide protein synthesis inhibition counterscreen; actives 12% (n = 300,000); max response, %; in the data active = max response mostly above about 13%, no sharp cut-off; inactive = mostly below about 14%; also: read at 38.3 µM for the half of the compounds with a filed dose; 0% is about no effect
SARS PLP yeast: inhibitors of SARS-CoV papain-like protease in yeast; actives 0.19% (n = 330,000); S. cerevisiae expressing SARS-CoV PLpro, growth rescue; Potency, µM (titrated, usually from 32.9 µM), for the others: at the top dose activity, positive = growth rescue, most hits filed as activators; AID 485353; also: potency is read from the fitted curve at half-maximal effect; 0% is about no effect; nearly all actives have a fitted effect of over 55% in size
Pf growth 48h: inhibits P. falciparum growth in the first generation, 48 h. P. falciparum luciferase growth in erythrocytes, 48 h. Potency, µM (series often up to 28.7 µM), for the others: at the top dose activity change, negative = inhibition, usual class: inhibitors. actives 5.9% (n = 310,000); active = well fitted inhibition curve with a large enough effect; inconclusive = small, poorly fitted or top-dose-only effect, or another doubt; inactive = no such curve, though single readings can be large or run the other way; also: potency is read from the fitted curve at half-maximal effect; % is scaled to controls: 0 for no effect and ±100 for the full control effect
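Read-out is firefly luciferase luminescence from an integrated reporter in P. falciparum, so falling signal marks reduced parasite growth. Infected erythrocytes were at 2% hematocrit and 0.1% parasitemia (final) in Albumax-supplemented RPMI 1640.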
Pf growth 96h: inhibits malaria parasite growth, 96 h; P. falciparum luciferase reporter growth, 96 h; Potency, µM (series often up to 28.7 µM), inactives show top-dose activity change, negative = inhibition, usual class: inhibitors; actives 6.9% (n = 320,000); AID 504834; active = well fitted inhibition curve with a large enough effect; inconclusive = small, poorly fitted or top-dose-only effect, or another doubt; inactive = no such curve, though single readings can be large or run the other way; also: potency is read from the fitted curve at half-maximal effect; % is scaled to controls: 0 for no effect and ±100 for the full control effect
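Erythrocytes infected with luciferase-expressing P. falciparum were dispensed at 2% hematocrit and 0.05% parasitemia (final), then incubated with compounds 96 hours at 37 C in 5% CO2. Luminescence after detection reagent addition reported growth.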
* = called active by the depositor; [ ] = dose if it differs, or a comment. Unless noted, calls follow the shape of the full dose curve.

Screening COc1cc2c(cc1OC)CN(c1nc(CN3CCCC3)nc3sc(C)c(C)c13)CC2 returned Shiga toxin inh -9, Cycloheximide cs -1, SARS PLP yeast -3%, Pf growth 48h inconclusive and Pf growth 96h inconclusive.
`COc1ccccc1-c1cn(-c2ccccc2)c(=S)[nH]1` gave NS1 function inh -7%, Shiga toxin inh 2, Cycloheximide cs 7, SARS PLP yeast 1% and Pf growth 96h inconclusive.
`CCOC(=O)COc1ccc2nsnc2c1Cl` gave NS1 function inh inconclusive, Shiga toxin inh -2, Cycloheximide cs -3, SARS PLP yeast 1%, Pf growth 48h 19% and Pf growth 96h 49%.
CC1(C(=O)O)CCC(C(=O)NNC(=O)c2ccccc2O)C1(C)C (stereo not given) was read as NS1 function inh 4%, Shiga toxin inh -2, Cycloheximide cs -1, SARS PLP yeast 0%, Pf growth 48h 14% and Pf growth 96h 423%.
`COCCN1CCN(Cc2nc(C3(c4ccc(C)cc4)CCCC3)no2)CC1` gave NS1 function inh 1%, Shiga toxin inh -2, Cycloheximide cs 5, SARS PLP yeast 1%, Pf growth 48h 39% and Pf growth 96h 10µM*.
For C=C(C)CNC(=S)N1CCNC(=O)C1CC(=O)OC (stereo not given) the results were NS1 function inh 23%, Shiga toxin inh 12, Cycloheximide cs 0, SARS PLP yeast 9%, Pf growth 48h 1% and Pf growth 96h 15%.
For CC(C)(C)C1C/C(=C/c2ccccn2)C(=O)/C(=C/c2ccccn2)C1 (stereo not given) the results were Shiga toxin inh -23, Cycloheximide cs -11, SARS PLP yeast -5%, Pf growth 48h 2.1µM* and Pf growth 96h -21%.
Screening O=C(CCCc1ccccc1)NCc1ccccc1Cl returned NS1 function inh -18%, Cycloheximide cs 18*, SARS PLP yeast 7%, Pf growth 48h -26% and Pf growth 96h -7%.
`COc1ccc(Cc2nnc(NC(=O)c3ccc(F)cc3)s2)cc1OC` gave NS1 function inh 6%, Cycloheximide cs 1, SARS PLP yeast 5%, Pf growth 48h inconclusive and Pf growth 96h -21%.
CCN(CC)C(=O)Nc1ccccc1C was read as NS1 function inh 4%, Shiga toxin inh -22, Cycloheximide cs -2, SARS PLP yeast 4% and Pf growth 96h inconclusive.
Screening O=C(NC1CCCCCC1)c1cc(S(=O)(=O)N2CCCCC2)ccc1N1CCOCC1 returned Shiga toxin inh -2, Cycloheximide cs 15, SARS PLP yeast 0%, Pf growth 48h 12µM* and Pf growth 96h inconclusive.
Screening Cc1ccc(C)n1-c1ccc(-c2nnco2)cc1 returned NS1 function inh 5%, Shiga toxin inh -4, Cycloheximide cs 6, SARS PLP yeast -2%, Pf growth 48h -6% and Pf growth 96h 12µM*.
`Cc1c(C(=O)O)cc(C(C)(C)C)n1CCSCCO` gave NS1 function inh 3%, Shiga toxin inh -8, Cycloheximide cs -1, SARS PLP yeast 1%, Pf growth 48h 54% and Pf growth 96h -1%.
O=S(=O)(c1ccc(N2CCCC2c2nc3ccccc3s2)nc1)N1CCOCC1 (stereo not given) was read as NS1 function inh -2%, Shiga toxin inh 33, Cycloheximide cs 1, SARS PLP yeast -4%, Pf growth 48h 10µM* and Pf growth 96h 12µM*.
For S=C(Nc1ccc(Br)cc1)NC1CCCCC1 the results were NS1 function inh -29%, Shiga toxin inh 67*, Cycloheximide cs 51*, SARS PLP yeast -50%, Pf growth 48h 26% and Pf growth 96h 9%.
`CCCCC[C@H](O)/C=C/[C@H]1CCC(=O)[C@@H]1CCCCCCC(=O)N1CCCCC1CO` (stereo not given in full) gave NS1 function inh 8%, Shiga toxin inh -11, Cycloheximide cs -1, SARS PLP yeast -2%, Pf growth 48h 9.3µM* and Pf growth 96h inconclusive.
COc1cc(C2NC(=O)N(C)C3=C2C(=O)CCC3)cc(OC)c1OC (stereo not given) was read as NS1 function inh -5%, Shiga toxin inh -4, Cycloheximide cs -1, SARS PLP yeast 4%, Pf growth 48h 1% and Pf growth 96h -1%.
`CN(C)S(=O)(=O)c1cccc(-c2cn3cccnc3n2)c1` gave NS1 function inh 0%, Shiga toxin inh 3, Cycloheximide cs 5, SARS PLP yeast 1%, Pf growth 48h 4% and Pf growth 96h -9%.
`NC(=S)NN=C(Cc1ccccc1)Cc1ccccc1` gave NS1 function inh -2%, Shiga toxin inh -12, Cycloheximide cs -4, SARS PLP yeast -1%, Pf growth 48h inconclusive and Pf growth 96h inconclusive.
CCOc1ccc(S(=O)(=O)N2CCN(S(=O)(=O)c3ccc(C)c(C)c3)CC2)cc1 was read as NS1 function inh 5%, Shiga toxin inh -3, Cycloheximide cs -6, SARS PLP yeast -1%, Pf growth 48h -10% and Pf growth 96h 23%.
For CCN1CCCC1CNC(=O)c1csc2c1CCCC2 (stereo not given) the results were NS1 function inh 3%, Shiga toxin inh -3, Cycloheximide cs -2, SARS PLP yeast 5%, Pf growth 48h -17% and Pf growth 96h inconclusive.
Screening COc1ccc(C2C(C(=O)c3ccccc3)=C(C)Nc3nc4ccccc4n32)c(OC)c1 (stereo not given) returned NS1 function inh 18%, Shiga toxin inh 43*, Cycloheximide cs 31*, SARS PLP yeast -6%, Pf growth 48h inconclusive and Pf growth 96h inconclusive.
O=C(O)c1cccc(S(=O)(=O)N2CCN(Cc3ccc4c(c3)OCO4)CC2)c1 was read as NS1 function inh 3%, Shiga toxin inh -21, Cycloheximide cs -2, SARS PLP yeast 9%, Pf growth 48h 2% and Pf growth 96h 36%.
For NS(=O)(=O)Nc1ccccc1Br the results were Shiga toxin inh 4 and Cycloheximide cs -6.
`Cc1nnc(SCC(=O)O)s1` gave NS1 function inh 0%, Shiga toxin inh 2, Cycloheximide cs -2, SARS PLP yeast 2%, Pf growth 48h 38% and Pf growth 96h 21%.
Screening Cc1cc(OCC(O)CN2CCCC2)cc(C)c1Cl (stereo not given) returned NS1 function inh 11%, Shiga toxin inh -7, Cycloheximide cs -10, SARS PLP yeast 1%, Pf growth 48h 6% and Pf growth 96h -24%.
For CCCCSc1ccc2nc(-c3ccc(C#N)cc3)cn2c1 the results were NS1 function inh -52%, Shiga toxin inh 58, Cycloheximide cs 58*, SARS PLP yeast -3%, Pf growth 48h 18% and Pf growth 96h -25%.
Screening COc1cc(C)ccc1OCc1cc(C(=O)N2C[C@H]3CC[C@H]2C3)no1 returned NS1 function inh -23%, Shiga toxin inh 22, Cycloheximide cs 21*, SARS PLP yeast inconclusive, Pf growth 48h 4% and Pf growth 96h 8%.

Screening data: PubChem BioAssay, National Center for Advancing Translational Sciences (NCATS)
